Laboratory results from PubChem BioAssay (NCATS).
Records with an inconclusive call do not appear. A number with no mark means an inactive call. Active and inactive are the calls of the source. Calls follow the shape of the dose curve; as a rule, active = well fitted inhibition curve with a large enough effect; inconclusive = small, poorly fitted or top-dose-only effect; inactive = flat fitted curve, though single readings scatter.

system: HACAT; experiment: qHTS assay to identify novel small-molecules to repurpose for Merkel cell carcinoma treatment (AID 1296009); conditions: MCC and control cell lines, CellTiter-Glo viability, 72 h; at 44.8 µM (top of the series) unless noted; also: nearly all actives have a fitted effect of over 60% in size
How it was run: (§1)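 qHTS format: cells treated with library compounds in DMSO across 8 (NPC) or 11 (MIPE) concentrations. Readout after 72 hr at 37 degree celsius was CellTiter-Glo luminescence.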
% is scaled to controls: 0 for no effect and ±100 for the full control effect; potency is read from the fitted curve at half-maximal effect.

SMILES	outcome
COc1ccc(-c2coc3cc(O)ccc3c2=O)cc1	inactive
CCN(CC)C(=O)c1ccc(O)c(OC)c1	inactive
CCC(CC)[C@H](NC(C)=O)[C@@H]1[C@H](O)[C@@H](C(=O)O)C[C@@H]1N=C(N)N	inactive
CN1C[C@H]2c3ccccc3Oc3ccc(Cl)cc3[C@@H]2C1	inactive
CO[C@H]1C[C@@H]2CC[C@@H](C)[C@@](O)(O2)C(=O)C(=O)N2CCCC[C@@H]2C(=O)O[C@H]([C@@H](C)C[C@@H]2CC[C@H](O)[C@H](OC)C2)CC(=O)[C@H](C)C=C(C)[C@@H](O)[C@@H](OC)C(=O)[C@H](C)C[C@H](C)C=CC=CC=C1C	inactive
O=C1Nc2ccc(Cl)cc2C(C#CC2CC2)(C(F)(F)F)O1 (stereo not given)	inactive
Cc1c[nH]c(C=C2C(=O)Nc3ccccc32)c1CCC(=O)O	inactive
CCOC1OC(=O)C[C@H]1NC(=O)[C@@H]1CCCN1C(=O)[C@@H](NC(=O)c1ccc(N)c(Cl)c1)C(C)(C)C (stereo not given in full)	inactive
CC=C(C)C(=O)O[C@H]1C(C)=C[C@]23C(=O)[C@@H](C=C(CO)[C@@H](O)[C@]12O)[C@H]1[C@@H](C[C@H]3C)C1(C)C	inactive
NC(=O)NN=Cc1ccc([N+](=O)[O-])o1	inactive

system: HEK293T; experiment: as above; conditions: MCC and control cell lines, CellTiter-Glo viability, 72 h; at 44.8 µM (top of the series)
How it was run: as §1

SMILES	outcome
OC[C@H]1O[C@@H](n2cnc3c2NC=NC[C@@H]3O)C[C@H]1O	inactive
O=C(OCC#CCSc1nnc(-c2cccc3ccccc23)o1)c1cc2ccccc2s1	inactive
CCN(CC)CCOc1ccc(C(=C(Cl)c2ccccc2)c2ccccc2)cc1	inactive
Nc1ncnc2ccccc12	inactive
O=c1cc(-c2cccc3c2Sc2ccccc2S3)oc(N2CCOCC2)c1	inactive
O=C(O)C(O)Cc1ccc(O)c(O)c1 (stereo not given)	inactive
O=c1c(O)c(-c2ccc(O)cc2)oc2cc(O)cc(O)c12	inactive
C[N+](C)(C)CCCCCC[N+](C)(C)C	inactive
CC(=O)N[C@@H](CS)C(=O)O	inactive

system: MCC-13; experiment: as above; conditions: MCC and control cell lines, CellTiter-Glo viability, 72 h; series mostly up to 46 µM; activity change, negative = cytotoxicity: at the top concentration
How it was run: as §1

SMILES	activity change, negative = cytotoxicity [%]	Potency
COc1ccc(-c2coc3cc(O)ccc3c2=O)cc1	-0.737	
CN(C[C@@H]1COCCO1)S(=O)(=O)Nc1ccc2ccc3ncc(-c4cnn(C)c4)cc3c(=O)c2c1	-8.32	
CN(C)c1cc(NC(=O)CNC(C)(C)C)c(O)c2c1C[C@@H]1C[C@H]3[C@H](N(C)C)C(=O)C(C(N)=O)=C(O)[C@@]3(O)C(=O)C1=C2O	3.89	
CCN(CC)C(=O)c1ccc(O)c(OC)c1	10.6	
CC(C)NCC(O)COc1cccc2[nH]ccc12 (stereo not given)	-17.2	
O=c1cc(CN2CCOCC2)occ1OCCCCCSc1ccnc2cc(C(F)(F)F)ccc12	-11.7	
OC[C@H]1O[C@@H](n2cnc3c2NC=NC[C@@H]3O)C[C@H]1O	2.97	
COc1ccc(-c2nc(N3CCOCC3)c3sc(CN(C)c4ncc(C(=O)NO)cn4)cc3n2)cn1		66.2 nM (active)
COc1ccc(-c2cc(=O)c3c(O)cc(O)cc3o2)cc1O	-5.83	
O=c1cc(N2CCOCC2)oc2c(-c3cccc4c3sc3ccccc34)cccc12	6.27	
O=C(OCC#CCSc1nnc(-c2cccc3ccccc23)o1)c1cc2ccccc2s1	1.33	
CCC(CC)[C@H](NC(C)=O)[C@@H]1[C@H](O)[C@@H](C(=O)O)C[C@@H]1N=C(N)N	-4.09	
CCN(CC)CCOc1ccc(C(=C(Cl)c2ccccc2)c2ccccc2)cc1	6.56	
COC(=O)C1=CO[C@@H](O)[C@@H]2C(CO)=CC[C@@H]12	-1.4	
Nc1ncnc2ccccc12	-1.55	
CN1C[C@H]2c3ccccc3Oc3ccc(Cl)cc3[C@@H]2C1		inactive
CO[C@H]1C[C@@H]2CC[C@@H](C)[C@@](O)(O2)C(=O)C(=O)N2CCCC[C@@H]2C(=O)O[C@H]([C@@H](C)C[C@@H]2CC[C@H](O)[C@H](OC)C2)CC(=O)[C@H](C)C=C(C)[C@@H](O)[C@@H](OC)C(=O)[C@H](C)C[C@H](C)C=CC=CC=C1C	-21.7	
CC(C)C(C)C=CC(C)C1CCC2C3=CC=C4CC(O)CCC4(C)C3CCC21C (stereo not given)	-0.737	

SMILES	activity change, negative = cytotoxicity [%]	Potency
O=c1cc(-c2cccc3c2Sc2ccccc2S3)oc(N2CCOCC2)c1	-18.5	
CC(C)(Cc1ccc2ccccc2c1)NC[C@@H](O)COc1cccc(Cl)c1C#N	-9.15	
CC(C)(C)c1ccc(C(O)CCCN2CCC(C(O)(c3ccccc3)c3ccccc3)CC2)cc1 (stereo not given)	-2.64	
O=C1Nc2ccc(Cl)cc2C(C#CC2CC2)(C(F)(F)F)O1 (stereo not given)	-20.5	
O=C1C[C@@H](c2ccc(O)cc2)Oc2cc(O)cc(O)c21	5.74	
Cc1[nH]c(C=C2C(=O)Nc3ccc(S(=O)(=O)Cc4c(Cl)cccc4Cl)cc32)c(C)c1C(=O)N1CCC[C@H]1CN1CCCC1	-1.03	
CC1(C)CCC(CN2CCN(c3ccc(C(=O)NS(=O)(=O)c4ccc(NCC5CCOCC5)c([N+](=O)[O-])c4)c(Oc4cnc5[nH]ccc5c4)c3)CC2)=C(c2ccc(Cl)cc2)C1	-8.22	
Cc1c[nH]c(C=C2C(=O)Nc3ccccc32)c1CCC(=O)O	-15	
COc1cccc(-c2cc(=O)c3ccccc3o2)c1N	5.27	
CCOC1OC(=O)C[C@H]1NC(=O)[C@@H]1CCCN1C(=O)[C@@H](NC(=O)c1ccc(N)c(Cl)c1)C(C)(C)C (stereo not given in full)	7.22	
O=C(O)C(O)Cc1ccc(O)c(O)c1 (stereo not given)	-0.866	
CC=C(C)C(=O)O[C@H]1C(C)=C[C@]23C(=O)[C@@H](C=C(CO)[C@@H](O)[C@]12O)[C@H]1[C@@H](C[C@H]3C)C1(C)C	-24.5	
COc1ccc2cccc(CCNC(C)=O)c2c1	-4.38	
O=c1c(O)c(-c2ccc(O)cc2)oc2cc(O)cc(O)c12	0.655	
Nc1ncnc2c1ncn2[C@@H]1O[C@H](CO)C[C@@H]1O	-18.8	
C[N+](C)(C)CCCCCC[N+](C)(C)C	11.4	
NC(=O)NN=Cc1ccc([N+](=O)[O-])o1	-0.611	
CC(=O)N[C@@H](CS)C(=O)O	4.55	
